According to ChEMBL document CHEMBL3988442, “University of Dundee, Small-Polar-MMV Screening Library” (2021):
Among all 48,000 compounds or so, about 13,000 (27%) showed an effect of 50% or more. The list shows a part of the results.

system: Wolbachia pipientis; assay: Anti-Wolbachia Cell-Based Screen; assay type: functional; parameters: scale not given: in the data most compounds retested in dose-response had high values; details: 5 µM

For `O=C1CCC2(CCCN(C(=O)c3ncc[nH]3)C2)CN1CCc1c[nH]cn1` (stereo not given), which “Percent Effect” value is on record?
The value was 2.094%.

How did the “Percent Effect” value turn out when `O=C(c1ccc(-n2cccn2)nc1)N1CCC(c2ccn[nH]2)C1` (stereo not given) was run?
Its value is 151%.

With `Cc1noc(C2CCCN(C(=O)c3ccc(Br)cc3F)C2)n1` (stereo not given) as the molecule, how does the “Percent Effect” value read?
The value was 4.795%.

`O=c1c2cnc(N3CCCC3)nc2ccn1-c1cccc(F)c1` was tested. Which “Percent Effect” value did it give?
The value was -1.705%.

Which “Percent Effect” value does the source give for `Cc1cc(NC(=O)NCC(c2ccc(C)o2)N2CCOCC2)n(C)n1` (stereo not given) here?
Its value is 126.3%.

How did the “Percent Effect” value turn out when `COC(=O)N1CCCC(NC(=O)NCc2ccc(C)nc2)C1` (stereo not given) was run?
Its value is 12.17%.

Which “Percent Effect” value does the source give for `Cc1ccc2nc(C(=O)N3CCNC(=O)C3c3cccc(F)c3)cn2c1` (stereo not given) here?
Its value is -1.772%.

`CC(C)CC(=O)N1CCCC1c1nccnc1Nc1ncccn1` (stereo not given) was tested. Which “Percent Effect” value did it give?
The value was 105.7%.

For `Cc1noc([C@@H]2C[C@H]3OCC[C@H]3N(S(=O)(=O)N(C)C)C2)n1`, which “Percent Effect” value is on record?
The value was 112.3%.

Which “Percent Effect” value does the source give for `O[C@H]1CC[C@@H](Cc2cc(-c3ccc(F)cc3)on2)O[C@@H]1CNCC1CC1` here?
Its value is 6.759%.

`CNC(=O)CNC(=O)CC1C(=O)NCCN1Cc1ccccc1C` (stereo not given) was tested. Which “Percent Effect” value did it give?
The value was -0.8934%.

Which “Percent Effect” value does the source give for `CN1CCOCC2(CCN(Cc3ccc[nH]3)CC2)C1.O=C(O)C(F)(F)F.O=C(O)C(F)(F)F` here?
The value was -3.282%.

`CCS(=O)(=O)N1CCC2(CC1)CN(CC1CCOC1)c1ccccc12.O=C(O)C(F)(F)F` (stereo not given) was tested. Which “Percent Effect” value did it give?
Its value is 101.7%.

For `COCC1N(C(=O)c2ccco2)[C@H]2CC[C@]1(O)CC2` (stereo not given in full), which “Percent Effect” value is on record?
Its value is 106.6%.

For `Cc1ccc(NC2CCN(C(=O)Cc3cccs3)CC2)nn1`, which “Percent Effect” value is on record?
Its value is 103.9%.

With `O=C(O)C(F)(F)F.O=C(c1ccccc1F)N1CCC2(CC1)CC(N1CCCC1)CO2` (stereo not given) as the molecule, how does the “Percent Effect” value read?
Its value is 116.8%.

For `Cc1cccc(C)c1NC(=O)CCNC(=O)c1ccoc1`, which “Percent Effect” value is on record?
The value was 6.824%.

`O=C1CN(C(=O)CC2C(=O)NCCN2CC2CCCCC2)CCN1` (stereo not given) was tested. Which “Percent Effect” value did it give?
The value was -19.63%.

For `CS(=O)(=O)CCN(CCc1cccc(F)c1)C1CC1`, which “Percent Effect” value is on record?
The value was 102.8%.

How did the “Percent Effect” value turn out when `Cc1ocnc1C(=O)N1CCC(c2nccn2Cc2ccncc2)CC1` was run?
The value was 10.72%.

For `CC(C)c1nc(C2CCCN(C(=O)c3ccc4c(c3)OCO4)C2)no1` (stereo not given), which “Percent Effect” value is on record?
The value was 127.5%.

For `CN(CC(=O)NC(C)(C)C)Cc1nc(-c2ccccc2)c[nH]1`, which “Percent Effect” value is on record?
The value was -12.75%.

`CC(NC(=O)Nc1nnc(-c2ccccn2)s1)C(=O)OC(C)(C)C` (stereo not given) was tested. Which “Percent Effect” value did it give?
The value was 4.269%.

For `O=C(CCN1C[C@H]2CC[C@@H]1CN(c1ncccn1)C2)NCc1ccco1`, which “Percent Effect” value is on record?
Its value is -5.213%.

`O=C(NC1CCC1)[C@@H]1CCO[C@@H]2CCN(C3CCCC3)C[C@H]21.O=C(O)C(F)(F)F` was tested. Which “Percent Effect” value did it give?
The value was -6.007%.

With `O=C(NCCCn1ccnc1)C1COCC(=O)N1Cc1ccccc1` (stereo not given) as the molecule, how does the “Percent Effect” value read?
Its value is -1.911%.

Which “Percent Effect” value does the source give for `COc1cccc2c(=O)n(CCN3CCNCC3)cnc12` here?
Its value is 4.244%.

How did the “Percent Effect” value turn out when `FC(F)(F)C1CN(Cc2cccc(OCc3ccccn3)c2)CCO1` (stereo not given) was run?
Its value is 94.94%.

Which “Percent Effect” value does the source give for `COc1ccc(N2CCN(C(=O)CCn3nccc3C)C(C)C2)cc1` (stereo not given) here?
Its value is -2.814%.

Which “Percent Effect” value does the source give for `Cn1ncc2cnn(CC(O)COCc3ccccc3Cl)c2c1=O` (stereo not given) here?
Its value is -6.755%.

For `CCCN1CCC(NC(=O)Nc2ccc(OC)c(OC)c2)CC1`, which “Percent Effect” value is on record?
The value was 8.494%.

With `Cc1cc(CNC(=O)C2CCC(=O)N(Cc3ccccc3F)C2)on1` (stereo not given) as the molecule, how does the “Percent Effect” value read?
Its value is -7.53%.

`O=C(O)C(F)(F)F.O=c1ccc2c([nH]1)CCC(NCc1ccc3c(c1)OCO3)C2` (stereo not given) was tested. Which “Percent Effect” value did it give?
The value was 106.8%.

For `Cn1nc(C2CCCNC2)c2c(C(=O)NC3CC3)cc(C3CC3)nc21` (stereo not given), which “Percent Effect” value is on record?
The value was 121.4%.

`CN1CCC(N(C)C(=O)CSc2ccc(F)c(F)c2)C1=O` (stereo not given) was tested. Which “Percent Effect” value did it give?
The value was -7.197%.

`COc1cccc(CN2CCN(c3ccc4nncn4n3)C(C)C2)c1` (stereo not given) was tested. Which “Percent Effect” value did it give?
The value was -8.631%.

`Cc1cc(Cl)cc(C)c1CNC1CCN(CC(=O)N(C)C)CC1` was tested. Which “Percent Effect” value did it give?
Its value is -21.25%.

For `COc1cccc(CN2CCC3(CC2)CCN(c2ncc(F)cn2)C3)c1.O=C(O)C(F)(F)F`, which “Percent Effect” value is on record?
Its value is 3.548%.

With `CCOc1ccc(NC(=O)c2cc(C)c(C)o2)cc1CO` as the molecule, how does the “Percent Effect” value read?
The value was -26.64%.

With `Cc1noc(C2CCCN(C(=O)c3ccc(F)cc3F)C2)n1` (stereo not given) as the molecule, how does the “Percent Effect” value read?
The value was -2.652%.

`O=C(CC1OCCc2ccccc21)NCC1(O)CCCCC1` (stereo not given) was tested. Which “Percent Effect” value did it give?
The value was -10.96%.

`COc1cc(N2CC3(CCN(c4ncccn4)C3)C2)ncn1` was tested. Which “Percent Effect” value did it give?
Its value is -18.99%.

For `Cc1cc(NCCO)nc(N2CCC(Cc3ccccc3)CC2)c1C#N.O=C(O)C(=O)O`, which “Percent Effect” value is on record?
Its value is -4.494%.

Which “Percent Effect” value does the source give for `CCOc1ncccc1C(=O)N1CCCC(c2nccn2CCOC)C1` (stereo not given) here?
The value was -5.342%.

With `COCC(=O)N1CCCC2(COCCN(CCN(C)C)C2)C1.O=C(O)C(F)(F)F.O=C(O)C(F)(F)F` (stereo not given) as the molecule, how does the “Percent Effect” value read?
The value was -43.45%.

Which “Percent Effect” value does the source give for `CC(C)N(C)Cc1nnc2n1CCCN(C(=O)c1ccco1)C2` here?
Its value is 10.89%.

`COC(=O)c1ccc2ccn(CC3CCCN(C)C3)c(=O)c2c1` (stereo not given) was tested. Which “Percent Effect” value did it give?
Its value is -29.85%.

For `c1coc(CN2Cc3nccn3CC(Cn3cncn3)C2)c1` (stereo not given), which “Percent Effect” value is on record?
The value was 1.02%.

Which “Percent Effect” value does the source give for `FC(F)(F)c1ccc(CNC[C@H]2COCc3nc4cccnc4n32)cc1` here?
Its value is -6.835%.

`O=c1c(CN2CCSCC2)coc(O)c1CN1CCCC1` was tested. Which “Percent Effect” value did it give?
The value was 112.9%.

Which “Percent Effect” value does the source give for `COCCNc1ccccc1CNC(=O)NCc1ccc(C)s1` here?
Its value is -4.597%.

With `CCSc1nsc(NC(=O)COc2ccc3c(c2)OCO3)n1` as the molecule, how does the “Percent Effect” value read?
Its value is 106.2%.

For `Cc1cnc(N2CCC3(CCC(C(=O)NC(C)C)C3)CC2)nc1.O=C(O)C(F)(F)F` (stereo not given), which “Percent Effect” value is on record?
Its value is -24.15%.

How did the “Percent Effect” value turn out when `C1CN(c2nc(C3CC3)ns2)CCO1` was run?
The value was -22.29%.

For `CC(C)c1nnc(N2C[C@@H](CN(C)CCO)[C@@H](CO)C2)s1`, which “Percent Effect” value is on record?
The value was -2.617%.

Which “Percent Effect” value does the source give for `Cn1ccnc1CNC(=O)CCc1cccc(F)c1` here?
Its value is 127.3%.

How did the “Percent Effect” value turn out when `CC(C)N(C)S(=O)(=O)N(Cc1cccs1)Cc1cccs1` was run?
Its value is -8.549%.

How did the “Percent Effect” value turn out when `Fc1ccc(OCCCN2CCOC(Cn3cncn3)C2)cc1` (stereo not given) was run?
Its value is 3.822%.

`O=C(NCCC1CN(Cc2c[nH]cn2)CCO1)Nc1ccccc1` (stereo not given) was tested. Which “Percent Effect” value did it give?
Its value is -0.1872%.

How did the “Percent Effect” value turn out when `COCCCNC(=O)Cc1cc(-c2ccc(Cl)cc2)on1` was run?
Its value is 18.42%.

For `Cc1ccc(C2CN(C(=O)NCc3nnc4ccccn34)CCO2)o1` (stereo not given), which “Percent Effect” value is on record?
The value was -6.842%.

With `O=C(CN1C(=O)CCC1=O)NCc1cc(C2CC2)n(C2CCCC2)n1` as the molecule, how does the “Percent Effect” value read?
The value was -8.442%.

Which “Percent Effect” value does the source give for `COCCc1noc(CN2CCCC(Cn3nc(C)nc3C)C2)n1` (stereo not given) here?
Its value is 0.4033%.

How did the “Percent Effect” value turn out when `Cc1ccc(NC(=O)C2CCCN2C(=O)C2CC2)nc1` (stereo not given) was run?
The value was 4.832%.

For `CC(C)c1cc(C(=O)N2CCOCC2CC(=O)c2ccco2)nn1C` (stereo not given), which “Percent Effect” value is on record?
The value was 128.9%.
